What was measured:
Assay in all cases: thermal shift delta Tm vs DMSO control; higher = stronger stabilization (binding)
Conditions in all cases: 12.5 µM; protein concentration 2 µM
LOC_OS02G45750-cb003 = test system: LOC_OS02G45750-cb003
Outline: (§1)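 Purified, E. coli-expressed rice kinase domain constructs were tested by differential scanning fluorimetry in 96-well plates: 19.5 μl of 2 μM kinase in 100 mM potassium phosphate pH 7.5, 150 mM NaCl, 10% glycerol, 5 × SYPRO Orange, plus compound in DMSO. Fluorescence was read from 25°C to 95°C at 0.05°C/s. Melting temperatures came from Boltzmann fits, and the shift is the triplicate mean relative to protein with DMSO alone.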

LOC_OS02G54510-cb004 = test system: LOC_OS02G54510-cb004
Outline: as §1

LOC_OS03G04050-cb001 = test system: LOC_OS03G04050-cb001
Outline: as §1

LOC_OS03G12390-cb001 = test system: LOC_OS03G12390-cb001
Outline: as §1

LOC_OS03G27990-cb004 = test system: LOC_OS03G27990-cb004
Outline: as §1

LOC_OS03G50450-cb001 = test system: LOC_OS03G50450-cb001
Outline: as §1

LOC_OS03G50810-cb003 = test system: LOC_OS03G50810-cb003
Outline: as §1

LOC_OS04G35114-cb001 = test system: LOC_OS04G35114-cb001
Outline: as §1

LOC_OS04G38480-cb003 = test system: T1, LOC_OS04G38480-cb003
T1 sequence (whole entry): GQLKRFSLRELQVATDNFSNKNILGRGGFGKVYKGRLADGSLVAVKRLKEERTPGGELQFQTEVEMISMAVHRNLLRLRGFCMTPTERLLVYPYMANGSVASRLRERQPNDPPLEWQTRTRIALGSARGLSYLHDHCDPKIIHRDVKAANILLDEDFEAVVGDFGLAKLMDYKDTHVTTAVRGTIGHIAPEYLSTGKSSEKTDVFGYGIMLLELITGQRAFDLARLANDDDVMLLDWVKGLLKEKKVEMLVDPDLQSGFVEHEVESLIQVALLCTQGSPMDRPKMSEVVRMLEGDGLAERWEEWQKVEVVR
Outline: as §1

LOC_OS04G41100-cb001 = test system: T2, LOC_OS04G41100-cb001
T2 sequence (whole entry): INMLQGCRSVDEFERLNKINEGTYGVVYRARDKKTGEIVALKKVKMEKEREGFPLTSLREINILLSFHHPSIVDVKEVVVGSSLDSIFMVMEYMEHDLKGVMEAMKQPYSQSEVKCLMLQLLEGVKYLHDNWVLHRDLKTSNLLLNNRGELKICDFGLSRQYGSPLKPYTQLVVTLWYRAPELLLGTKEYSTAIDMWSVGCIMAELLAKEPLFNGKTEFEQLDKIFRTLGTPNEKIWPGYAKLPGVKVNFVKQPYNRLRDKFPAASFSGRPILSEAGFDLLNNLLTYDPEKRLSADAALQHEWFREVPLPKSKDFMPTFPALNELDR
Outline: as §1

LOC_OS04G57630-cb004 = test system: LOC_OS04G57630-cb004
Outline: as §1

LOC_OS05G07850-cb002 = test system: LOC_OS05G07850-cb002
Outline: as §1

LOC_OS05G16824-cb004 = test system: LOC_OS05G16824-cb004
Outline: as §1

LOC_OS05G28520-cb001 = test system: LOC_OS05G28520-cb001
Outline: as §1

LOC_OS05G30820-cb001 = test system: LOC_OS05G30820-cb001
Outline: as §1

LOC_OS05G43570-cb004 = test system: LOC_OS05G43570-cb004
Outline: as §1

LOC_OS06G16330-cb003 = test system: LOC_OS06G16330-cb003
Chain of LOC_OS06G16330-cb003 (as listed by the source): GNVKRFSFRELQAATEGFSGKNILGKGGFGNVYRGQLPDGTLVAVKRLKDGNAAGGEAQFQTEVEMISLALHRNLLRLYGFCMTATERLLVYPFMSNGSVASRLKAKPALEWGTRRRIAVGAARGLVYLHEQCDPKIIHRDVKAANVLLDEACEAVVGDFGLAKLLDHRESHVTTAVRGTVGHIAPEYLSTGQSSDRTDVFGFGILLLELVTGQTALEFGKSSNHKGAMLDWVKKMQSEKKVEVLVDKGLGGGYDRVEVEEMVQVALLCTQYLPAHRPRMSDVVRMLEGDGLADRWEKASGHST
Outline: as §1

LOC_OS06G22820-cb001 = test system: T3, LOC_OS06G22820-cb001
T3 sequence (whole entry): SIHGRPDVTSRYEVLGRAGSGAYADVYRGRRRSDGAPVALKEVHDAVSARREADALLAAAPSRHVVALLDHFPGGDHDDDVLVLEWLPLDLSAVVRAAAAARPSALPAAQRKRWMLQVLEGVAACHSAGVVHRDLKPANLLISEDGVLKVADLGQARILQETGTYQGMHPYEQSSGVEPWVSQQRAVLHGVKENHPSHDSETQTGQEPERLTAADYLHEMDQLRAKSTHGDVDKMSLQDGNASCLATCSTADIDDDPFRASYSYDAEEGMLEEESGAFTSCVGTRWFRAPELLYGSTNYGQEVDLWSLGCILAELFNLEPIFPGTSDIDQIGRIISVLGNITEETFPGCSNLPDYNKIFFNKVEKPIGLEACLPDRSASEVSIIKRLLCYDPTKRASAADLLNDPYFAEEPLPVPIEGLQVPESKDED
Outline: as §1

LOC_OS07G06570-cb004 = test system: LOC_OS07G06570-cb004
Outline: as §1

LOC_OS07G07230-cb001 = test system: LOC_OS07G07230-cb001
Outline: as §1

Structure (SMILES)	thermal shift delta Tm (LOC_OS02G45750-cb003)	thermal shift delta Tm (LOC_OS02G54510-cb004)	thermal shift delta Tm (LOC_OS03G04050-cb001)	thermal shift delta Tm (LOC_OS03G12390-cb001)	thermal shift delta Tm (LOC_OS03G27990-cb004)	thermal shift delta Tm (LOC_OS03G50450-cb001)	thermal shift delta Tm (LOC_OS03G50810-cb003)	thermal shift delta Tm (LOC_OS04G35114-cb001)	thermal shift delta Tm (LOC_OS04G38480-cb003)	thermal shift delta Tm (LOC_OS04G41100-cb001)	thermal shift delta Tm (LOC_OS04G57630-cb004)	thermal shift delta Tm (LOC_OS05G07850-cb002)	thermal shift delta Tm (LOC_OS05G16824-cb004)	thermal shift delta Tm (LOC_OS05G28520-cb001)	thermal shift delta Tm (LOC_OS05G30820-cb001)	thermal shift delta Tm (LOC_OS05G43570-cb004)	thermal shift delta Tm (LOC_OS06G16330-cb003)	thermal shift delta Tm (LOC_OS06G22820-cb001)	thermal shift delta Tm (LOC_OS07G06570-cb004)	thermal shift delta Tm (LOC_OS07G07230-cb001)
N#CCNC(=O)c1ccc(-c2ccnc(Nc3ccc(N4CCOCC4)cc3)n2)cc1 [Momelotinib (CYT387)]	7.23 °C	1.25 °C	0.41 °C	2.09 °C	0.29 °C	1.99 °C	2.03 °C	3.88 °C	3.2 °C	2.25 °C	3.11 °C	11.6 °C	3.39 °C	0.59 °C	0.75 °C	0.76 °C	7.69 °C	0.49 °C	0.77 °C	0.53 °C
Cc1cnc(Nc2ccc(N3CCN(C)CC3)cc2)nc1Nc1cccc(S(=O)(=O)NC(C)(C)C)c1	2.16 °C	1.6 °C	0.74 °C	3.11 °C	1.77 °C	2.4 °C	3.61 °C	3.61 °C	2.7 °C	0.79 °C	2.45 °C	10.4 °C	7.7 °C	1.9 °C	0.89 °C	0.98 °C	5.92 °C	0.43 °C	0.63 °C	-0.42 °C
N#CC1(c2ccc(NC(=O)c3cccnc3NCc3ccncc3)cc2)CCCC1 [Apatinib]	0.45 °C	1.36 °C	0.07 °C	-0.19 °C	0.11 °C	0.69 °C	0.22 °C	0.72 °C	0.83 °C	0.11 °C	0.34 °C	0.8 °C	-5.15 °C	0.2 °C	0.66 °C	0.51 °C	-0.32 °C	0.38 °C	1.2 °C	0.05 °C
COc1cccc(-n2c(=O)[nH]c3cc(Cl)n(-c4ccc(-c5cccc(OC)c5O)cc4)c3c2=O)c1	0.85 °C	0.06 °C	0.3 °C	0.12 °C	0.42 °C	0.22 °C	0.35 °C	0.59 °C	1.27 °C	0.29 °C	0.32 °C	-0.83 °C	-0.73 °C	0.37 °C	0.41 °C	0.59 °C	-0.14 °C	0.65 °C	1.02 °C	0.5 °C
N#Cc1cccc(-c2c[nH]c3ncnc(N4CCOCC4)c23)c1	3.36 °C	0.44 °C	0.26 °C	3.14 °C	0.37 °C	-0.1 °C	2.96 °C	5.02 °C	1.08 °C	0.06 °C	0.05 °C	12.3 °C	1 °C	0.3 °C	0.46 °C	0.26 °C	3.82 °C	0.53 °C	0.63 °C	0.58 °C
CCN1CCN(Cc2ccc(-c3cc4c(N[C@H](C)c5ccccc5)ncnc4[nH]3)cc2)CC1	6.37 °C	0.94 °C	-0.21 °C	1.63 °C	2.76 °C	0.56 °C	1.13 °C	3.16 °C	1.7 °C	0.38 °C	0.95 °C	5.78 °C	3.87 °C	1 °C	0.48 °C	0.5 °C	4.68 °C	0.76 °C	1.03 °C	0.13 °C
O=C1NC(=O)/C(=C/c2ccc3nccc(-c4ccncc4)c3c2)S1	1.29 °C	0.51 °C	0.38 °C	2.47 °C	0.28 °C	0.79 °C	0.4 °C	7.2 °C	1.96 °C	0.48 °C	1.23 °C	8.62 °C	0.06 °C	0.11 °C	0.15 °C	0.36 °C	3.51 °C	0.22 °C	1.03 °C	0.79 °C
CC(C)NC[C@@H](C(=O)N1CCN(c2ncnc3c2[C@H](C)C[C@H]3O)CC1)c1ccc(Cl)cc1 [Ipatasertib (GDC-0068)]	0.72 °C	0.15 °C	0.65 °C	-0.37 °C	0.47 °C	1.15 °C	0.45 °C	0.7 °C	1.01 °C	0.07 °C	-0.05 °C	0.18 °C	-3.22 °C	0.5 °C	0.46 °C	0.17 °C	-0.53 °C	0.38 °C	1.25 °C	0.21 °C
Cc1nc(Nc2n[nH]c3c2CN(C(=O)N[C@H](CN(C)C)c2ccccc2)C3(C)C)c2sccc2n1	0.94 °C	0.82 °C	0.62 °C	3.19 °C	0.55 °C	0.78 °C	1.44 °C	3.07 °C	0.43 °C	0.63 °C	0.4 °C	1.45 °C	5.08 °C	2.24 °C	0.45 °C	1.95 °C	0.72 °C	2 °C	1.67 °C	0.02 °C
CNc1nc(-c2ccc3c(N)n[nH]c3c2)cc(N2C[C@@H](C(=O)NC3CCCCC3)CC[C@H]2C)n1	0.45 °C	0.92 °C	0.58 °C	0.25 °C	0.2 °C	0.38 °C	0.87 °C	0.5 °C	1.14 °C	0.66 °C	0.37 °C	2.19 °C	-1.52 °C	0.81 °C	0.31 °C	0.65 °C	0.1 °C	0.79 °C	1.92 °C	0.33 °C
CC(C)CC(NC(=O)C(Cc1ccccc1)NC(=O)C(CCC(N)=O)NC(=O)C(Cc1ccc(O)cc1)NC(=O)C(C)NC(=O)CNC(=O)C(CCCCN)NC(=O)C(Cc1c[nH]c2ccccc12)NC(=O)C(NC(=O)C(Cc1c[nH]c2ccccc12)NC(=O)C(CCCCN)NC(=O)CNC(=O)C(CC(N)=O)NC(=O)C(CCC(=O)O)NC(=O)C(Cc1c[nH]c2ccccc12)NC(=O)C(NC(=O)C(Cc1c[nH]c2ccccc12)NC(=O)C(CO)NC(=O)CNC(=O)C1CCCN1C(=O)C(Cc1c[nH]c2ccccc12)NC(=O)C(CCC(N)=O)NC(=O)C(Cc1ccccc1)NC(=O)CNC(=O)C(N)Cc1c[nH]cn1)C(C)O)C(C)O)C(=O)NC(CCCCN)C(=O)NCC(=O)NCC(=O)NCC(=O)NCC(=O)NC(CO)C(=O)NC(CCCNC(=N)N)C(=O)NC(CCCNC(=N)N)C(=O)NC(CCCNC(=N)N)C(=O)NC(CCCNC(=N)N)C(=O)NC(CCCNC(=N)N)C(=O)NC(CCCNC(=N)N)C(=O)NC(CCCNC(=N)N)C(=O)NC(CCCNC(=N)N)C(=O)NC(CCCNC(=N)N)C(=O)O (stereo not given)	0.69 °C	0.13 °C	0.6 °C	-3.52 °C	-3.62 °C	0.05 °C	-1.39 °C	0.3 °C	4.04 °C	0.4 °C	0.42 °C	3.56 °C	2.71 °C	0.07 °C	0.42 °C	1.33 °C	0.39 °C	1.2 °C	0.27 °C	0.04 °C
O=C(O)c1ccc(-c2c[nH]c3ncc(-c4ccccc4)cc23)cc1C1CCCC1	1.28 °C	0.31 °C	0.69 °C	0.39 °C	0.6 °C	1.12 °C	0.8 °C	2.01 °C	4.2 °C	0.44 °C	3.53 °C	6.21 °C	4.46 °C	1.1 °C	0.74 °C	-0.07 °C	10.4 °C	0.29 °C	-3.29 °C	0.05 °C
